“And” between values parts separate entries of the source, which are not always exact repeats. Equal entries are not always repeated. Compounds without any hit were thinned out: in the full panel of roughly 83,000, 20% have a hit.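 Assay: single dose, 48 h. Readout: percent growth (0 = no net growth; negative = cell death). Active: <10.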 The source made the active and inactive calls.

Some test systems named below: SR leukemia; RPMI-8226 leukemia; OVCAR-8 ovarian; OVCAR-5 ovarian; OVCAR-4 ovarian; SK-OV-3 ovarian; IGROV1 ovarian; OVCAR-3 ovarian; HS 578T breast; NCI/ADR-RES ovarian; T-47D breast; BT-549 breast; SW-620 colon; MCF7 breast; HCT-116 colon; HCC-2998 colon; KM12 colon; MDA-MB-435 melanoma.
Test in all cases: NCI-60 one-dose screen, 48 h (100 = growth as untreated, 0 = no growth, -100 = all killed)
What all share (conditions): 10 µM unless noted

`O=C(O)CN(CCN(CC(=O)O)CC(=O)O)CCN(CC(=O)O)CC(=O)O`: the growth in the experiment with SR leukemia was -21% (active) and 105% (inactive) and 101% (inactive); in the experiment with RPMI-8226 leukemia, 14.4% (inactive) and 102% (inactive) and 101% (inactive); in the experiment with OVCAR-8 ovarian, -15.6% (active) and 97.9% (inactive) and 99.4% (inactive); in the experiment on OVCAR-5 ovarian, 89.8% (inactive) and 109% (inactive); in the experiment with OVCAR-4 ovarian it was 20.2% (inactive) and 105% (inactive) and 100% (inactive); in the experiment on SK-OV-3 ovarian, 0.709% (active) and 105% (inactive) and 108% (inactive). For the same molecule, the growth is 15% (inactive) in the experiment on IGROV1 ovarian; -17.3% (active) and 110% (inactive) and 108% (inactive) in the experiment with OVCAR-3 ovarian; 7.28% (active) and 134% (inactive) with HS 578T breast; -37.7% (active) and 110% (inactive) and 113% (inactive) in the experiment on NCI/ADR-RES ovarian; 9.23% (active) and 101% (inactive) in the experiment with T-47D breast; -10.9% (active) and 92.1% (inactive) in the experiment with BT-549 breast. Further, the growth was 10.5% (inactive) and 109% (inactive) in the experiment with SW-620 colon; 18% (inactive) and 85.5% (inactive) and 101% (inactive) in the experiment with MCF7 breast; 3.66% (active) and 91.9% (inactive) and 100% (inactive) in the experiment on HCT-116 colon; 15.8% (inactive) and 105% (inactive) and 110% (inactive) in the experiment on HCC-2998 colon; 15.9% (inactive) and 112% (inactive) and 108% (inactive) in the experiment with KM12 colon.
As to `COc1cc(-c2nccc3cc4c(cc23)OCO4)cc(OC)c1OC`, the growth in the experiment with SR leukemia is 18.5% (inactive) and 35.6% (inactive); in the experiment on RPMI-8226 leukemia, 37.5% (inactive); in the experiment with OVCAR-8 ovarian, 48.9% (inactive) and 35.2% (inactive); in the experiment on OVCAR-5 ovarian, 66.4% (inactive) and 73.5% (inactive); with OVCAR-4 ovarian, 79.2% (inactive) and 69% (inactive); in the experiment with SK-OV-3 ovarian, 23.7% (inactive) and 9.08% (active). In addition, the growth in the experiment on IGROV1 ovarian was 45.8% (inactive) and 37.7% (inactive); with OVCAR-3 ovarian, -9.95% (active) and -25.2% (active); in the experiment on HS 578T breast it was 18.7% (inactive) and 53.8% (inactive); in the experiment on NCI/ADR-RES ovarian, -3.6% (active) and 8.92% (active); in the experiment on T-47D breast it was 27.6% (inactive) and 31.9% (inactive); in the experiment on BT-549 breast, 56.8% (inactive). Also, the growth in the experiment with MDA-MB-435 melanoma is -14.5% (active) and -22.9% (active); in the experiment on SW-620 colon, 16.7% (inactive) and 17.5% (inactive); with HCC-2998 colon it was 59.8% (inactive) and 48.4% (inactive); with KM12 colon, 32.3% (inactive) and 25% (inactive).
As for `O=C(N/N=C/c1ccc2c(c1)OCO2)c1ccncc1`, the growth was 113% (inactive) and 134% (inactive) with SR leukemia; 111% (inactive) and 103% (inactive) in the experiment with RPMI-8226 leukemia; 100% (inactive) and 109% (inactive) in the experiment on OVCAR-8 ovarian; 98.7% (inactive) and 113% (inactive) in the experiment with OVCAR-5 ovarian; 103% (inactive) and 98.7% (inactive) with OVCAR-4 ovarian; 101% (inactive) and 104% (inactive) in the experiment on SK-OV-3 ovarian. For the same molecule, the growth was 88.7% (inactive) and 86.6% (inactive) with IGROV1 ovarian; 106% (inactive) and 96.5% (inactive) in the experiment on OVCAR-3 ovarian; 103% (inactive) and 102% (inactive) with HS 578T breast; 101% (inactive) and 106% (inactive) in the experiment on NCI/ADR-RES ovarian; 112% (inactive) and 102% (inactive) with T-47D breast; 103% (inactive) and 102% (inactive) in the experiment on BT-549 breast. Moreover, the growth is 93.6% (inactive) and 98.3% (inactive) with SW-620 colon; 107% (inactive) and 86.8% (inactive) in the experiment with MCF7 breast; 105% (inactive) and 101% (inactive) with HCT-116 colon; 103% (inactive) and 113% (inactive) in the experiment with HCC-2998 colon; 91.9% (inactive) and 103% (inactive) in the experiment on KM12 colon.
Regarding `CCN(CC)CCC(CNc1c2ccc([N+](=O)[O-])cc2nc2cc(OC)c(OC)cc12)c1ccccc1` (stereo not given), the growth with SR leukemia is -14.8% (active); in the experiment with RPMI-8226 leukemia it was -5.85% (active) and -73% (active); with OVCAR-8 ovarian, 6.28% (active) and -80.7% (active); with OVCAR-5 ovarian, -13.3% (active) and -83.9% (active); in the experiment with OVCAR-4 ovarian, -53.2% (active) and -94.6% (active); with SK-OV-3 ovarian it was 27.3% (inactive) and -64.1% (active). The growth was -49.8% (active) and -64% (active) with IGROV1 ovarian; -38% (active) and -100% (active) in the experiment on OVCAR-3 ovarian; 44.4% (inactive) in the experiment on HS 578T breast; 30.5% (inactive) and -58.4% (active) with NCI/ADR-RES ovarian; -11.2% (active) and -82% (active) in the experiment on T-47D breast; -33.9% (active) and -92.7% (active) with BT-549 breast. Besides, the growth is 6.7% (active) in the experiment with SW-620 colon; -50.2% (active) and -97.5% (active) in the experiment with MCF7 breast; -69% (active) and -89.1% (active) with HCT-116 colon; -98.9% (active) with HCC-2998 colon; -63.5% (active) and -100% (active) in the experiment on KM12 colon.
`Cc1cc(-c2ccc(NS(=O)(=O)c3ccccc3)c(C)c2)ccc1NS(=O)(=O)c1ccccc1`: the growth with SR leukemia was 49.2% (inactive) and 59.7% (inactive); with RPMI-8226 leukemia, 53.7% (inactive) and 66.1% (inactive); in the experiment on OVCAR-8 ovarian, 85.4% (inactive) and 95.8% (inactive); in the experiment on OVCAR-5 ovarian, 126% (inactive) and 111% (inactive); in the experiment with OVCAR-4 ovarian, 66.2% (inactive) and 99% (inactive); in the experiment with SK-OV-3 ovarian, 102% (inactive) and 126% (inactive). The growth was 69.3% (inactive) and 117% (inactive) with IGROV1 ovarian; 90.1% (inactive) and 107% (inactive) in the experiment with OVCAR-3 ovarian; 83.4% (inactive) and 92.6% (inactive) in the experiment on HS 578T breast; 86.1% (inactive) and 87.3% (inactive) in the experiment on NCI/ADR-RES ovarian; 78.7% (inactive) and 105% (inactive) in the experiment with T-47D breast; 79.7% (inactive) with BT-549 breast. Besides, the growth in the experiment with MDA-MB-435 melanoma is 92.5% (inactive) and 102% (inactive); with SW-620 colon it was 92.2% (inactive) and 108% (inactive); in the experiment with HCT-116 colon, 70.7% (inactive) and 101% (inactive); in the experiment on KM12 colon it was 72.3% (inactive) and 90.1% (inactive).
With `CCN(CC)CCCC(CNc1ccnc2cc(Cl)ccc12)c1ccc(Cl)cc1` (stereo not given), the growth in the experiment on SR leukemia is -42.9% (active) and -57.7% (active); in the experiment on RPMI-8226 leukemia, -7.53% (active) and -24.9% (active); in the experiment on OVCAR-8 ovarian, 7.69% (active) and 8.6% (active); in the experiment on OVCAR-5 ovarian, 17.5% (inactive) and 62.9% (inactive); with OVCAR-4 ovarian, -34.9% (active) and 14.3% (inactive); in the experiment with SK-OV-3 ovarian, 28% (inactive) and 99.4% (inactive). Also, the growth in the experiment on IGROV1 ovarian is -9.56% (active) and 20.2% (inactive); in the experiment on OVCAR-3 ovarian, 43% (inactive) and 19.9% (inactive); in the experiment with HS 578T breast, 21.6% (inactive); in the experiment on NCI/ADR-RES ovarian, 19.5% (inactive) and 15.9% (inactive); with T-47D breast, -41.1% (active) and 114% (inactive); in the experiment with BT-549 breast, 10.4% (inactive) and -11.4% (active). The growth with MDA-MB-435 melanoma was -93.3% (active) and -61.5% (active); with SW-620 colon, 6.45% (active) and -100% (active); in the experiment on MCF7 breast, -31.8% (active) and 70.3% (inactive); in the experiment on KM12 colon it was 1.49% (active) and 33.3% (inactive).
As for `COc1cc(C(=O)c2ccc3c(c2)OCO3)cc(OC)c1OC`, the growth with SR leukemia was 19.8% (inactive) and 12% (inactive); with RPMI-8226 leukemia, 29.6% (inactive) and 34% (inactive); in the experiment with OVCAR-8 ovarian, 33.9% (inactive) and 36.5% (inactive); in the experiment on OVCAR-5 ovarian, 62.3% (inactive) and 63.4% (inactive); in the experiment with OVCAR-4 ovarian it was 80.8% (inactive) and 53.9% (inactive); in the experiment with SK-OV-3 ovarian it was 24.2% (inactive) and 27.7% (inactive). Moreover, the growth is 11.1% (inactive) and 30.7% (inactive) in the experiment on IGROV1 ovarian; -38.3% (active) and -26.6% (active) with OVCAR-3 ovarian; 19.2% (inactive) and -19.2% (active) in the experiment on HS 578T breast; 10.9% (inactive) and 25% (inactive) in the experiment on NCI/ADR-RES ovarian; 34.4% (inactive) and 32.8% (inactive) in the experiment with T-47D breast; 45.5% (inactive) and 30.3% (inactive) with BT-549 breast. Also, the growth was -19.5% (active) and -21.3% (active) with MDA-MB-435 melanoma; 16.1% (inactive) and 9.92% (active) with SW-620 colon; 23.2% (inactive) and 14.8% (inactive) in the experiment with MCF7 breast; 60.1% (inactive) and 54.8% (inactive) in the experiment on HCC-2998 colon; 24.7% (inactive) and 27.3% (inactive) in the experiment with KM12 colon.
With `c1ccc2c(CC3=NCCN3)cccc2c1`, the growth is 101% (inactive) with SR leukemia; 104% (inactive) and 97.2% (inactive) in the experiment with RPMI-8226 leukemia; 98% (inactive) and 101% (inactive) in the experiment on OVCAR-8 ovarian; 97.7% (inactive) and 108% (inactive) with OVCAR-5 ovarian; 108% (inactive) and 110% (inactive) in the experiment with OVCAR-4 ovarian; 105% (inactive) and 107% (inactive) with SK-OV-3 ovarian. Also, the growth in the experiment on IGROV1 ovarian was 108% (inactive) and 116% (inactive); in the experiment with OVCAR-3 ovarian, 117% (inactive) and 116% (inactive); in the experiment on HS 578T breast, 107% (inactive) and 99.6% (inactive); with NCI/ADR-RES ovarian it was 101% (inactive) and 105% (inactive); in the experiment on T-47D breast it was 106% (inactive) and 111% (inactive); in the experiment on BT-549 breast, 101% (inactive) and 96.9% (inactive). Besides, the growth in the experiment on SW-620 colon is 107% (inactive) and 110% (inactive); with MCF7 breast, 99.4% (inactive) and 102% (inactive); in the experiment with HCT-116 colon, 94.7% (inactive) and 104% (inactive); in the experiment on HCC-2998 colon, 97.5% (inactive) and 103% (inactive); in the experiment on KM12 colon, 109% (inactive) and 111% (inactive).
Turning to `CC(=O)Nc1ccc2cc3ccc(NC(C)=O)cc3nc2c1`, the growth was 72.3% (inactive) in the experiment with SR leukemia; 54.5% (inactive) and 94.8% (inactive) in the experiment with RPMI-8226 leukemia; 88.7% (inactive) and 85.6% (inactive) in the experiment with OVCAR-8 ovarian; 89.2% (inactive) and 63.4% (inactive) with OVCAR-5 ovarian; 87.1% (inactive) and 98.3% (inactive) with OVCAR-4 ovarian; -13.4% (active) and 67.8% (inactive) in the experiment on SK-OV-3 ovarian. Further, the growth with IGROV1 ovarian was 85.8% (inactive) and 101% (inactive); in the experiment with OVCAR-3 ovarian it was 85.8% (inactive) and 99.2% (inactive); with HS 578T breast, 84.3% (inactive) and 87.3% (inactive); with NCI/ADR-RES ovarian it was 99.9% (inactive) and 97.7% (inactive); in the experiment on T-47D breast it was 81.6% (inactive) and 69.9% (inactive); in the experiment on BT-549 breast, 106% (inactive) and 92.9% (inactive). The growth was 83.6% (inactive) and 92.6% (inactive) in the experiment with MDA-MB-435 melanoma; 90% (inactive) and 91.3% (inactive) with SW-620 colon; 68.3% (inactive) and 85.1% (inactive) in the experiment with MCF7 breast; 92.3% (inactive) and 81.3% (inactive) with HCT-116 colon; 79.6% (inactive) and 89.5% (inactive) in the experiment on KM12 colon.
